Experimental data from PubChem BioAssay (NCATS).
Records with an inconclusive call do not appear. Unmarked numbers belong to inactive results. The call rests on the fitted dose curve; in most records, active means well fitted curve in the direction sought with a large enough effect; inconclusive means small, poorly fitted or top-dose-only effect, or another doubt; inactive means no such curve, though single readings can be large or run the other way. *1 amine or outer side, *2 acyl side, *3 side chain or, on linkers, in order; H or OH if unused. Where a SMILES comes first, the peptide text is derived from it. Bridges are numbered along the chain shown (N, C = ends). [ ]: non-standard residue; d: D form. The star is where a group is joined. ξ: configuration not given here. X10 = NC1=NCCC(C(N[*:1])C(=O)[*:2])N1; ΔAla(3-NHCONH2) = NC(=O)NC=C(N)C(=O)O; ξβ3hOrn = NCCCC(N)CC(=O)*; Dap = NC[CH](N)C(=O)O

What follows are molecules tested against Protein phosphatase 1D (Homo sapiens) (UniProt O15297) (assay: Rhodamine-PBP qHTS Assay for Modulators of WT P53-Induced Phosphatase 1 (WIP1) (AID 1347425)). Conditions: recombinant WIP1, Rhodamine-PBP phosphate fluorescence, real-time; series mostly up to 57.5 µM; activity change, negative = inhibition: at the top concentration.
Chain of Protein phosphatase 1D (Homo sapiens) (O15297 whole entry, looked up): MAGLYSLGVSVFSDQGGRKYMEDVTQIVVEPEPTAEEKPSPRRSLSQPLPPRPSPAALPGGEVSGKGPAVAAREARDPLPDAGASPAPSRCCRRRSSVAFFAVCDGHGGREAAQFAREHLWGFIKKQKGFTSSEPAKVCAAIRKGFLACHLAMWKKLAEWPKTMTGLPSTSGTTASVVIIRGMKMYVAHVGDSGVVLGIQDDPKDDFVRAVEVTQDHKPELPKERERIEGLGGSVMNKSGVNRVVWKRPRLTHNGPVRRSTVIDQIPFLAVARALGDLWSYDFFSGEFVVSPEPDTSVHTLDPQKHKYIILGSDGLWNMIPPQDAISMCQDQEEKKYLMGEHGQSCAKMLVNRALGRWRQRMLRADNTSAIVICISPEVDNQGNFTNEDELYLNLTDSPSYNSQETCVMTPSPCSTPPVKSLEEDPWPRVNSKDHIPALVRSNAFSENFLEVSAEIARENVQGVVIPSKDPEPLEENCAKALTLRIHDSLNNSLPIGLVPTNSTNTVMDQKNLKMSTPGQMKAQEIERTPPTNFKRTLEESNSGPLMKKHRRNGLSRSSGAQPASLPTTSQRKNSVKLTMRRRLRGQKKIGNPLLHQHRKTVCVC
Procedure, shortened: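 The read-out is the change in Rhodamine-PBP fluorescence (f1 - f0, ex 525/em 598 nm) as Pi is released, read each minute for 11 min. Final reaction: 5 nM WIP1, 10 uM phosphopeptide VEPPL-pS-QETFS, 10 uM Rh-PBP, 50 mM Tris-HCl pH 7.5, 30 mM MgCl2. Compound was preincubated with enzyme for 1 hour at room temperature.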
Molecule `NCCCC(N)CC(=O)NCC1NC(=O)C(CO)NC(=O)C(N)CNC(=O)C(C2CCN=C(N)N2)NC(=O)C(=CNC(N)=O)NC1=O` (stereo not drawn) (H-[Dap]S[Dap](ξβ3hOrn)[ΔAla(3-NHCONH2)][X10]; lactam 1-C; configuration not given here) has an activity change, negative = inhibition of 11.7% [at 0.575 µM].
For `Cn1cc(S(C)=O)c(=O)c2ccc(F)cc21` (centres undefined), the “activity change, negative = inhibition” value was 6.03%.
For `CCN1CCN(C(=O)N[C@@H](C(=O)N[C@@H]2C(=O)N3[C@@H]2SC(C)(C)[C@H]3C(=O)O)c2ccccc2)C(=O)C1=O`, the “activity change, negative = inhibition” value was 6.93%.
In the case of `CCCCNc1ccc(C(=O)OCCN(CC)CC)cc1`, the “activity change, negative = inhibition” value is reported as 0.618%.
With `CCOC(=O)Cn1cccc1-c1nc(-c2ccc(OC)cc2)c(-c2ccc(OC)cc2)s1` the “activity change, negative = inhibition” value was -7.8%.
For `NC(=O)NC1N=C([O][Al])NC1=O` (centres undefined), the “activity change, negative = inhibition” value was -5.42%.
In the case of `C[N+]1(C)CCC(OC(=O)C(O)(c2ccccc2)C2CCCC2)C1` (centres undefined), the “activity change, negative = inhibition” value is reported as 0.323%.
With `CC(=O)O[C@H]1CC[C@@]2(C)C(=CC[C@@H]3[C@@H]2CC[C@]2(C)C(C(C)=O)=CC[C@@H]32)C1` the “activity change, negative = inhibition” value was 10.1%.
With `CCOC(=O)C(=O)c1csc(NC=O)n1` the “activity change, negative = inhibition” value was 1.33%.
In the case of `CN(C)CCN(Cc1ccsc1)c1ccccn1`, the “activity change, negative = inhibition” value is reported as 14.6%.
For `Cc1ccc2c(Cl)cc(Cl)c(O)c2n1`, the “activity change, negative = inhibition” value was 2.62%.
With `CCOC(=O)c1cc(=O)c2c(OCC(COc3cccc4oc(C(=O)OCC)cc(=O)c34)OC(=O)[C@@H](N)CCCCN)cccc2o1` the “activity change, negative = inhibition” value was 18.4%.
In the case of `CN1CCC(Nc2ncc3ncnc(Nc4ccc(F)c(Cl)c4)c3n2)CC1`, the “activity change, negative = inhibition” value is reported as 42.2%.
In the case of `CC(=O)[C@H]1CC[C@H]2[C@@H]3C=CC4=CC(=O)CC[C@@]4(C)[C@@H]3CC[C@]12C`, the “activity change, negative = inhibition” value is reported as -3.77%.
